# Laboratory results as given in PubChem BioAssay AID504845 (National Center for Advancing Translational Sciences (NCATS), 2011).
# Values joined by “and” are separate entries in the source; they are usually repeats but may differ in a detail not shown here. Identical values can stand only once. About 150 (0.038%) of roughly 390,000 compounds were called active. Where a call stands in place of a potency, no number is given. About 3% were inconclusive and are not listed. Calls come from the whole dose curve; as a rule, active = well fitted inhibition curve with a large enough effect; inconclusive = small, poorly fitted or top-dose-only effect; inactive = no such curve, though single readings can be large or run the other way. This excerpt belongs to a sample that is enriched for actives. A structure can be active in one record and inactive in another.
# Target: Regulator of G-protein signaling 4 (Homo sapiens) (UniProt P49798)
# Assay: Inhibitors of Regulator of G Protein Signaling (RGS) 4: qHTS; note: nearly all actives have a fitted effect of over 75% in size
# Conditions: Transcreener GDP fluorescence polarization, RGS4-accelerated GTP hydrolysis; series mostly up to 114 µM
# Excerpt: G-protein-coupled receptors (GPCRs) are well-established targets for drug discovery and development. Members of the "regulator of G-protein signaling" (RGS)-protein superfamily have recently emerged as critical modulators of specific GPCR signaling pathways. […] Combining specific RGS domain inhibitors with existing GPCR agonists should potentiate cellular responses and could also increase the specificity of action of existing therapeutics. Small molecule modulators of RGS domain activity should also have clinical utility in inhibiting or potentiating the actions of endogenous GPCR agonists. In particular, the diversity of RGS proteins with highly localized and dynamically regulated distributions in the human brain makes this family of proteins attractive targets for pharmacotherapy of central nervous system (CNS) disorders such as Parkinson's disease, schizophrenia, and anxiety.
# This assay was used to screen the NIH Molecular Libraries Small Molecule Repository (MLSMR) in order to identify a small molecule that inhibits RGS4.
# NIH Chemical Genomics Center [NCGC]
# NIH Molecular Libraries Probe Centers Network [MLPCN]
# Assay Submitter (PI): David Siderovski, University of North Carolina Chapel Hill (School of Medicine)
# Two microliters of 500nM (2x working concentration) is dispensed into black medium-binding solid-bottom Kalypsys plates. Then with the Kalypsys pintool 23nl of control and compounds are transferred; the control compound is […] CCG-4986 (working concentration). After a 10 minute incubation at room temperature 2ul of antibody is added with the Kalypsys dispenser; (-)RGS4/Transcreener GDP solution in columns 3 and 4 which consisted of 10nM (2x working concentration) Alexa633, 20uM GTP, and 20 ug/ml GDP antibody and (+)RGS4/Transcreener GDP solution in columns 1,2, and 5 to 48 which consists of 900nM RGS4 (2x working concentration), 10nM Alexa633, 20 ug/ml GDP antibody. The plate is centrifuged at 1000 RPM for 15 seconds to remove any possible bubbles and then incubated for 5 minutes at ambient room temperature. An initial fluorescent polarization read (620 nm/688 nm) is performed on the Envision before the plate is incubated for 90 minutes at 30 deg C at a relative humidity of 80%. The plate is once more centrifuged at 1000 RPM for 15 seconds and another Envision fluorescent polarization (620 nm/688 nm) read is carried out.
# Potency is the fitted concentration of half-maximal effect.
# Chain of Regulator of G-protein signaling 4 (Homo sapiens) (P49798 whole entry, looked up): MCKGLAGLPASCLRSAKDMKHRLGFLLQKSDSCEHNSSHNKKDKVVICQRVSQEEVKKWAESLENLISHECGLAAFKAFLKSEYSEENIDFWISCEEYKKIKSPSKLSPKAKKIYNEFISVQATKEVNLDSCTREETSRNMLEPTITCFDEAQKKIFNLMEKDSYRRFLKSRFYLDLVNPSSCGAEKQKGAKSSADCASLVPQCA
row,SMILES,Potency
1,COc1ccc2c(C)c(CCC(=O)NCc3ccc(OC)c(OC)c3)c(=O)oc2c1,inactive
2,COc1ccc(CN(Cc2ccccc2)C(=O)c2ccc(O)cc2)cc1COc1ccc(NC(C)=O)cc1,inactive
3,Cc1cc2c(cc3c(SCc4cccc(Cl)c4)nnc(C)n32)o1,inactive
4,COc1ccccc1C(=O)NCCn1cc(SCc2ccccc2Cl)c2ccccc21,inactive
5,Cc1ccc(C)n1-c1nnc(N2CCC(C(=O)NCc3ccccc3Cl)CC2)s1,inactive
6,CCCc1nn2c(=O)cc(COC(=O)c3ccc(NC(=O)COc4ccc(F)cc4)cc3)nc2s1,inactive
7,Cc1ccc(Nc2ccc3cc(S(=O)(=O)N4CCCCC4)ccc3n2)cc1F,inactive
8,COc1ccc(Cn2c(=O)[nH]c3cc(C(=O)N4CCN(C(=O)c5ccco5)CC4)ccc3c2=O)cc1,inactive
9,COc1ccc(OC)c(NC(=O)CSC2=Nc3ccccc3C3=NC(CC(=O)NCCc4ccccc4)C(=O)N23)c1 (stereo not drawn),inactive
10,CCCCC/C=C\CC1OC1CCCCCCCC(=O)O (stereo not drawn),37.7 µM (active)
11,Cn1c(=O)c2c(nc(SCC(=O)Nc3ccc(F)cc3)n2Cc2ccccc2)n(C)c1=O,inactive
12,COc1cccc(CN2CCc3nc(SCC(=O)Nc4ccccc4)[nH]c(=O)c3C2)c1,inactive
13,CCc1ccccc1NC(=O)N1CCC2(CC1)Oc1ccccc1C(=O)N2Cc1ccccc1F,inactive
14,Cc1ccc(SCC(CC(C)C)N2CCN(CCc3ccccc3)CCC2=O)cc1 (stereo not drawn),inactive
15,COc1ccccc1N1CCN(C[C@@H]2CN3C(=O)N(C)c4ccccc4C3=N2)CC1,inactive
16,CCC1=Nc2cc(C(=O)NCC(C)c3ccccc3)ccc2Sc2ccc(C)cc21 (stereo not drawn),inactive
17,Nc1ccc2c3c(cccc13)C(=O)NC2=O,inactive
18,CCOc1ccc(Nc2c(S(=O)(=O)c3ccccc3)cnc3ccccc23)cc1,inactive
19,CN(C)c1cc2c(Nc3ccc4c(cnn4Cc4ccccc4)c3)ncnc2cn1,inactive
20,COc1ccccc1-c1nnc(SCC(N)=O)o1,inactive
21,Cc1ccc(C)c(S(=O)(=O)n2nc(C)c(S(=O)(=O)N3CCC(C)CC3)c2C)c1,inactive
22,COc1cc(OC)c2c(C)cc(=O)oc2c1C(CCN1CCCCC1)c1ccc(N(C)C)cc1 (stereo not drawn),inactive
23,Cc1ccc(/C(=C/CN2CCCC2)c2ccccn2)cc1,inactive
24,Cc1csc(-c2nc3ccccc3n2C)n1,inactive
25,CC(C)NC[C@H](O)c1ccc2ccccc2c1,inactive

row,SMILES,Potency
1,CC1CCCN(S(=O)(=O)c2ccc3[nH]c(=O)cc(C(=O)NCCc4ccc(Cl)cc4)c3c2)C1 (stereo not drawn),inactive
2,CCCN1CCC(=O)N(C(CSc2ccc(OC)cc2)Cc2ccccc2)CC1 (stereo not drawn),inactive
3,CC(C)(C)c1ccc(C(=O)N2CCC(c3nc(-c4ccc(S(=O)(=O)N5CCCC5)cc4)no3)CC2)cc1,inactive
4,CCN(CC)/[N+]([O-])=N/Oc1cc(O/[N+]([O-])=N/N2CCCC2CO)c([N+](=O)[O-])cc1[N+](=O)[O-] (stereo not drawn),inactive
5,Cc1ccc(NC(=O)c2cccc(N(C)C)c2)cc1NC(=O)c1ccc(O)cc1,inactive
6,O=C(c1ccc2c(c1)N(Cc1ccccc1)C(=O)c1ccccc1S2(=O)=O)N1CCC(Cc2ccccc2)CC1,inactive
7,CCOc1ccc(NC(=O)CSc2nnc3c(n2)[nH]c2ccc(S(=O)(=O)N4CCOCC4)cc23)cc1,inactive
8,CCOc1ccc(S(=O)(=O)c2cn(Cc3ccccc3)c3ccc(OCC)cc3c2=O)cc1,inactive
9,COc1ccc(OC)c(NC(=O)C2CCCN(S(=O)(=O)c3ccc4c(c3)CCCC(=O)N4)C2)c1 (stereo not drawn),inactive
10,CCc1ccc(NC(=O)CSc2nc3c([nH]c4ccccc43)c(=O)n2-c2cccc(OC)c2)cc1,inactive
11,COc1ccc(OC)c(NC(=O)CSC2=Nc3ccccc3C3=NC(CC(=O)NCc4ccc(F)cc4)C(=O)N23)c1 (stereo not drawn),inactive
12,O=S(=O)(c1ccc2nc(NCc3ccccc3Cl)ccc2c1)N1CCCCC1,inactive
13,Cc1c(-c2nc(-c3ccc4c(c3)OCO4)no2)nnn1-c1ccc(Br)cc1F,inactive
14,OC[C@@H]1O[C@H](n2cnc3c(SCc4ccccc4)ncnc32)[C@H](O)[C@H]1O,inactive
15,CCn1cc(C(=O)NCCc2ccccc2)c(=O)c2cc(S(=O)(=O)N3CCCCCC3)ccc21,inactive
16,Cc1ccccc1CSCCNC(=O)C1CCN(S(=O)(=O)Cc2ccccc2)CC1,inactive
17,Cc1cccc(NC(=O)CN(c2ccc(C(C)C)cc2)S(=O)(=O)c2c(C)nn(C)c2C)c1C,inactive
18,COc1ccc(-c2ccc(C3C4C=CCCC4(C)C(=O)N3Cc3ccccc3)c(F)c2)cc1OC (stereo not drawn),inactive
19,O=C(NCCc1ccc(Cl)cc1)C1CCCN1C(=O)NCc1ccccc1 (stereo not drawn),inactive
20,CCOC(=O)c1[nH]c(C)c(CCC(=O)NCc2ccccc2C)c1C,inactive
21,Cc1oc2ccc(O)c(CN3CCC(C)CC3)c2c1C(=O)Nc1ccccc1,inactive
22,C=C1CCN(C(CC(C)C)C(=O)NCc2cc(OC)c(OC)c(OC)c2)S(=O)(=O)c2ccccc21 (stereo not drawn),inactive
23,CCCCCCCCCCCC(=O)O,inactive
24,COc1ccc(CCCOC(Cn2ccnc2)c2ccc(OC)cc2)cc1 (stereo not drawn),inactive
25,Cc1ccc(-c2nn(CC(C)(C)C)c3ncnc(N)c23)cc1,inactive

row,SMILES,Potency
1,COC(=O)c1ccccc1NC(=O)Cn1c(=O)n(-c2cccc(C(F)(F)F)c2)c(=O)c2c(C)c(C)sc21,inactive
2,OCCNc1ncnc2oc(-c3ccco3)c(-c3ccco3)c12,inactive
3,Cc1cccc(CCNC(=O)c2ccc3c(c2)nc2n3CCC(C)C2)c1 (stereo not drawn),inactive
4,Cc1ccc2ccc3c(c2n1)NS(=O)(=O)c1ccccc1-3,inactive
5,COC(=O)CCc1ccccc1S(=O)(=O)N(CCC(=O)OC)Cc1ccccc1,inactive
6,Cn1c(=O)c2c(n3c4ccccc4nc13)NC(=O)CC2c1cccc(Cl)c1 (stereo not drawn),inactive
7,O=C(Nc1ccccc1)N[C@H]1C[C@H](C(=O)O)Nc2cc(Cl)cc(Cl)c21,inactive
8,O=C(c1cccc(Br)c1)N1CCN(Cc2cc(=O)n3nc(-c4ccccc4)sc3n2)CC1,inactive
9,CCCNC(=O)C(CC)n1nc(CC)n2c(cc3oc(C)cc32)c1=O (stereo not drawn),inactive
10,S=C(Nc1ccc(Cl)cc1Cl)N1CCCC1,inactive
11,CCn1c(CN2CCC(C)CC2)nc2cc(NC(=O)c3ccccc3[N+](=O)[O-])ccc21,inactive
12,O=C(COc1ccc(Cl)cc1)Nc1ccc(-c2nc3cc(Cl)ccc3o2)c(O)c1,inactive
13,O=C(NCc1ccccc1)c1cccc(NC(=O)N2CCSc3ncccc32)c1,inactive
14,Cc1ccc2oc3c(c(=O)c2c1)C(c1ccc(O)cc1)N(Cc1ccc2c(c1)OCO2)C3=O (stereo not drawn),inactive
15,CCn1c2ccccc2c2cc(NC(=O)COc3ccc(C)cc3C)ccc21,inactive
16,C=CCCN(C(Cc1ccccc1)C(=O)OC)S(=O)(=O)c1cc(Br)ccc1Br (stereo not drawn),inactive
17,COc1ccc(-c2noc(CSc3nnc(-c4ccccc4)n3-c3ccc(F)cc3)n2)c(OC)c1,inactive
18,CCN(CC)CCNC(=O)CN1N=C(c2ccc(OC)cc2)CCC1=O,inactive
19,CCc1ccc(CN(Cc2ccco2)C(=O)c2ccccc2Cl)cc1,inactive
20,O=C(O)c1ccc2c(c1)N(Cc1ccc(F)cc1)C(=O)c1ccccc1S2=O (stereo not drawn),inactive
21,CC(C)Sc1oc(-c2cccs2)nc1S(=O)(=O)c1ccc(Cl)cc1,inactive
22,O=[N+]([O-])c1ccc(S(=O)(=O)N2CCN(c3nc(-c4ccccc4)nc4ccccc34)CC2)cc1,inactive
23,O=C(CSc1nccn1-c1ccc(F)cc1)Nc1cccc2ccccc12,inactive
24,Cc1c(C(=O)NCc2ccccc2Br)oc2ccc3c(c12)C(=O)CC(C)(C)O3,inactive
25,Cc1ccccc1CNC(=O)c1cccc(NC(=O)c2nsc3ccccc23)c1,inactive

row,SMILES,Potency
1,CCc1cc2c(cc3c(=O)n(CC(=O)N4CCN(c5cc(Cl)ccc5C)CC4)nc(CC)n32)s1,inactive
2,CC(N)(C(=O)O)c1ccc(-c2nn[nH]n2)cc1 (stereo not drawn),inactive
3,COc1ccc(NC(=O)c2ccc3nc(C(C)C)oc3c2)cc1OC,inactive
4,C#CCCCCCCCCCCCCCCCC(=O)O,inactive
5,COC(=O)c1ccc(C2C(C(=O)Nc3ccccc3)=C(C)Nc3nc4ccccc4n32)cc1 (stereo not drawn),inactive
6,CC(C)NC(=O)C1CCC(Cn2c(=O)c3sccc3n(Cc3ccc(F)cc3)c2=O)CC1 (stereo not drawn),inactive
7,Cc1ccc(NC(=O)CCCn2c(=O)c3cccn3c3ccccc32)cc1Cl,inactive
8,Cc1nn(C(C)C(=O)Nc2ccc(C(C)C)cc2)c(=O)c2c1sc1ccccc12 (stereo not drawn),inactive
9,CCN(CC)c1nc(C#N)nc(OC)n1,inactive
10,COc1ccc(-n2c(SCC(N)=O)nc3c(oc4ccccc43)c2=O)cc1,inactive
11,Cc1ccc(SCC(=O)Nc2ccc3oc(-c4ccccc4C)nc3c2)cc1,inactive
12,Oc1cc2c(cc1O)CN(C(=S)NCCc1ccc(Cl)cc1)CCC2,inactive and 16.8 µM (active)
13,O=C(Cn1nc(Cc2cccnc2)c2ccccc2c1=O)N1CCN(c2ccccc2F)CC1,inactive
14,COCCNC(=O)c1cc(-c2cccc(Cl)c2)on1,inactive
15,CCOC(=O)c1ccc(NC(=O)Cn2c(=O)n(-c3ccc(C)cc3)c(=O)c3c2cnn3C)cc1,inactive
16,O=C(NCCCO)c1nn(-c2ccc(Cl)cc2)nc1CO,inactive
17,C/C=C1\C2C=C(C)CC1(N)c1ccc(=O)[nH]c1C2 (stereo not drawn),inactive
18,Oc1ccc(Br)cc1C1C=C(c2ccc3c(c2)OCO3)NC(c2ccc(Cl)cc2)N1 (stereo not drawn),inactive
19,O=C(NCC(c1ccc(Cl)cc1)N1CCOCC1)c1ccccc1F (stereo not drawn),inactive
20,COc1cc(CN(CC2CCCO2)C(=O)c2ccccc2F)cc(OC)c1OC (stereo not drawn),inactive
21,COc1ccc(OC)c(-n2nnc(-c3nc(-c4cc(OC)c(OC)c(OC)c4)no3)c2C)c1,inactive
22,Cc1ccc(Cn2c(C)c3cnn(CC(=O)NCc4ccccc4)c(=O)c3c2C)cc1,inactive
23,Cc1ccc(Nc2nnc(-c3ccc(C)c(S(=O)(=O)N4CCCCC4)c3)c3ccccc23)cc1,inactive
